Experimental data as given in PubChem BioAssay.

Assays:
[1] = test system: Botulinum neurotoxin type F light chain protease (Clostridium botulinum); assay: Clostridium botulinum type F light chain protease inhibitors, microsphere substrate cleavage, validation (AID 588459); settings: multiplex microsphere protease substrate cleavage assay, flow cytometry; at 10 µM; stronger effect = higher value
[2] = target: Botulinum neurotoxin type A (Clostridium botulinum) (UniProt P0DPI0); assay: BoNT/A light chain protease inhibitors, biochemical, multiplex microsphere flow cytometry, validation set (AID 588460); settings: at 10 µM, stronger effect = higher value
[3] = target: Lethal factor (Bacillus anthracis) (UniProt P15917); assay: Bacillus anthracis lethal factor inhibition, microsphere flow cytometry protease assay, validation at 10 µM (AID 588461); settings: multiplex microsphere protease cleavage assay, stronger effect = higher value

Measured: inhibition

Botulinum neurotoxin type A (Clostridium botulinum), sequence (P0DPI0 whole entry, looked up): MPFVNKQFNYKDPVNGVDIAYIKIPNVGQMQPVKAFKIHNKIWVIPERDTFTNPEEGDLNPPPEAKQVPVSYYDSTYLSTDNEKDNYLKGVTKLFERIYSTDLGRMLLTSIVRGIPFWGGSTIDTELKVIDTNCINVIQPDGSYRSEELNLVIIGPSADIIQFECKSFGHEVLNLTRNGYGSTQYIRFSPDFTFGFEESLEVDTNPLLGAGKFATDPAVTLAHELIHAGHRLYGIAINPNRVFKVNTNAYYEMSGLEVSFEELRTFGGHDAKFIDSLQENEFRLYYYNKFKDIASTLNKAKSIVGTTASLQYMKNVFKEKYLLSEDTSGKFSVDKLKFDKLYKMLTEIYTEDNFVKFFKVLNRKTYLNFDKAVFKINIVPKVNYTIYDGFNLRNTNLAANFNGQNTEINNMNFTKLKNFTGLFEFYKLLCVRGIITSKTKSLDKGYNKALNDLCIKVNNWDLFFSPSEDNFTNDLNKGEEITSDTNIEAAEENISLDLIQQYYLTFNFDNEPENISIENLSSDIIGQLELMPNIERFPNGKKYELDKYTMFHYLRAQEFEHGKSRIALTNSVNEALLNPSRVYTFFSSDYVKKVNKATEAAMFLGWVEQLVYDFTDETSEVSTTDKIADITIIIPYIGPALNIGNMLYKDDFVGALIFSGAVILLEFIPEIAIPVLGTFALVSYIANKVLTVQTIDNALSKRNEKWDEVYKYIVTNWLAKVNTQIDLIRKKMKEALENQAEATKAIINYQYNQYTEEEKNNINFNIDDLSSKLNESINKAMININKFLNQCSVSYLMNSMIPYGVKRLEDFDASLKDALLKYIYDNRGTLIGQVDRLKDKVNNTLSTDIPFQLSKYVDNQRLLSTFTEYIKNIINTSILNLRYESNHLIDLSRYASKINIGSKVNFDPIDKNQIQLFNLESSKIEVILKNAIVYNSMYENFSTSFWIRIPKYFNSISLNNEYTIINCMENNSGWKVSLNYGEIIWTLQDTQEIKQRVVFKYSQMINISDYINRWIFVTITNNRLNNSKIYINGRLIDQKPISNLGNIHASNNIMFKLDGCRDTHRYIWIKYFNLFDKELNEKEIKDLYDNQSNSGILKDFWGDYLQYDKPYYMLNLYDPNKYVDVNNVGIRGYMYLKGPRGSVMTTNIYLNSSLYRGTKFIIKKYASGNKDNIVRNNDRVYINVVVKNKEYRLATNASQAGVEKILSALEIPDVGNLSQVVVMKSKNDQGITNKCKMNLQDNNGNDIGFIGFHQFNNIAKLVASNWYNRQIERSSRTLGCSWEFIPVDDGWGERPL
Lethal factor (Bacillus anthracis), sequence (P15917 whole entry, looked up): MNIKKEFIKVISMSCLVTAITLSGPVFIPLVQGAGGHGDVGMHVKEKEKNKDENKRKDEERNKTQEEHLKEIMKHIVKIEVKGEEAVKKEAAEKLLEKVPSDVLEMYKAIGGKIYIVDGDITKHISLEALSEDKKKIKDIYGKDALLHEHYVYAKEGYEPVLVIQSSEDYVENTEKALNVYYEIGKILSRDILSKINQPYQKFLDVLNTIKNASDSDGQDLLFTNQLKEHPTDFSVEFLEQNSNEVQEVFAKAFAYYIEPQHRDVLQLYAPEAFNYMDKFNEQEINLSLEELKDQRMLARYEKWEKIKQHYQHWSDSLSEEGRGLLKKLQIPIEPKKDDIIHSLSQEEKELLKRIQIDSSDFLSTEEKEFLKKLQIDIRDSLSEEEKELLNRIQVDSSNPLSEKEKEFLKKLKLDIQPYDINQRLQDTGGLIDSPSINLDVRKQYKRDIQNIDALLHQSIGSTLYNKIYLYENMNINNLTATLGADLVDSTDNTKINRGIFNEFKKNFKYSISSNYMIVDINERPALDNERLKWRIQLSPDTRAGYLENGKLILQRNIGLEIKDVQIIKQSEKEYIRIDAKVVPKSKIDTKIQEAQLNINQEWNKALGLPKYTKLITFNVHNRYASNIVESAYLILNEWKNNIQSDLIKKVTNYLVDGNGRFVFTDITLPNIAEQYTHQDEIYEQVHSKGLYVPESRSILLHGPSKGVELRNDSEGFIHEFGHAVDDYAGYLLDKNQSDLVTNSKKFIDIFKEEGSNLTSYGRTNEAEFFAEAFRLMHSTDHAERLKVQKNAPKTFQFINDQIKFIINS

C[C@H]1C[C@H]2[C@@H]3CCC4=CC(=O)C=C[C@]4(C)[C@@]3(Cl)[C@@H](O)C[C@]2(C)[C@@]1(O)C(=O)CO
inactive: [1] 4.5% | [2] -0.1% | [3] 2.1%

CC1/C(=C\c2ccc(Cl)cc2)C(=O)C2CC1C2(C)C (stereo not drawn)
inactive: [1] 5.2% | [2] 0.2% | [3] -9.7%

CCc1cc(=O)oc2cc(OCc3nn[nH]n3)ccc12
inactive: [1] -0.5% | [2] -1.3% | [3] 1.9%

COc1ccc(C2=NOC(COc3ccc4c(C)cc(=O)oc4c3)C2)c(OC)c1 (stereo not drawn)
inactive: [1] -0.4% | [2] 1.7% | [3] 0%

CC(=O)Nc1ccccc1O
inactive: [1] 1.5% | [2] -1.1% | [3] -1.7%

COc1ccc(CN(C)CCc2ccccn2)cc1OC
inactive: [1] -2.7% | [2] 0.2% | [3] -7.1%

CSc1ccc(CN2CCN(CCC(C)C)C(CCO)C2)cc1 (stereo not drawn)
inactive: [1] 2.2% | [2] 0.1% | [3] -3.3%

COc1cccc2c(O)cc(=O)n(C)c12
inactive: [1] -7.7% | [2] -0.5% | [3] -8.1%

CCN(Cc1ccncc1)Cc1nc(Cc2ccccc2Cl)no1
inactive: [1] -4.4% | [2] -0.8% | [3] -2.6%

CCCN1CCC(NC(=O)Nc2ccc(Br)cc2)CC1
inactive: [1] 0.5% | [2] -1.7% | [3] -2%

CCn1ccnc1CN(C)Cc1cn(-c2cccc(C)c2)nc1-c1cccc(F)c1
inactive: [1] 0.6% | [2] -0.3% | [3] -3.5%
